{"source": "ChEMBL document CHEMBL1961873", "about": "“Compounds: GSK PKIS; Assays: Nanosyn kinase panel” (2012)"}
{"target": "Homeodomain-interacting protein kinase 1 (Homo sapiens) (UniProt Q86Z02)", "sequence (Q86Z02 whole entry, looked up)": "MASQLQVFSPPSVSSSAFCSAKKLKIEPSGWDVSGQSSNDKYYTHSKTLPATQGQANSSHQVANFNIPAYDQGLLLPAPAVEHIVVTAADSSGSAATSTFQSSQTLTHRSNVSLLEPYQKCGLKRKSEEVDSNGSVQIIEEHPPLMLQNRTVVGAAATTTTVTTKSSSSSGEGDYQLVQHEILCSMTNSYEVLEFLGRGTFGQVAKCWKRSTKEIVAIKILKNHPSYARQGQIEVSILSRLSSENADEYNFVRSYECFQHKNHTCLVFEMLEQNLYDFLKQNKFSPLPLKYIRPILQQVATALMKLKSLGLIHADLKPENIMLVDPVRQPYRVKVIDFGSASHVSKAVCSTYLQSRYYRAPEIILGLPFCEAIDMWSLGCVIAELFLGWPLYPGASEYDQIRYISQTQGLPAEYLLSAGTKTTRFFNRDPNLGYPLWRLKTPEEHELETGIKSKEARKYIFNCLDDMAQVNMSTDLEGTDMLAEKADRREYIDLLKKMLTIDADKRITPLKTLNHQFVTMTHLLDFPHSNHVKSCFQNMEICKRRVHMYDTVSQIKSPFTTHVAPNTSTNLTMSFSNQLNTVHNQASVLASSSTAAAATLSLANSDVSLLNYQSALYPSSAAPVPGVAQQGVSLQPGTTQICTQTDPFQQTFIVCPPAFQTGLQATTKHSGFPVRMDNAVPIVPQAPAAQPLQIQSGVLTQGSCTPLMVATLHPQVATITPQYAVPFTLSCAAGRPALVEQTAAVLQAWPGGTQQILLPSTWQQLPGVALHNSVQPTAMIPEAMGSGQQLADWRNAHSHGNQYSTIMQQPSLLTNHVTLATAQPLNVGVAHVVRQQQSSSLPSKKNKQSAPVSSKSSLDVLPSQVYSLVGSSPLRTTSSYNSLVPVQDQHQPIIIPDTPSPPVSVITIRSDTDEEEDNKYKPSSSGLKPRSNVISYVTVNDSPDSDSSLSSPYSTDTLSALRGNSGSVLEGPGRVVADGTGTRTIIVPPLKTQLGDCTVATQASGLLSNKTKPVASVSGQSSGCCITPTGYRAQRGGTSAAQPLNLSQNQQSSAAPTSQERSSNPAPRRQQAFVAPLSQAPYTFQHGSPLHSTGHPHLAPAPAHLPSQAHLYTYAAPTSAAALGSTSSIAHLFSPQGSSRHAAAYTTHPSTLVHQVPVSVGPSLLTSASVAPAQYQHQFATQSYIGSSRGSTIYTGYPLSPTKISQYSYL", "conditions": "at 0.1 µM", "units": {"inhibition": "%"}}
{"compound": "Cc1ccc(C(=O)NC2CC2)cc1-c1ccc2[nH]ncc2c1", "inhibition": -4.85}
{"compound": "OCc1ccc(-c2nc(-c3ccccn3)c(-c3ccc4c(c3)OCO4)[nH]2)cc1", "inhibition": 0.23}
{"compound": "CC(C)c1ccc2c(c1)NC(=O)/C2=N/Nc1ccc(S(N)(=O)=O)cc1", "inhibition": -1.88}
{"compound": "CN(C)C(=O)O[C@@H]1CN[C@@H](C#Cc2cc3ncnc(Nc4ccc(OCc5cccc(F)c5)c(Cl)c4)c3s2)C1", "inhibition": -3.67}
{"compound": "COc1cccc(-n2nc(C)c3c(N/N=C(\\C)c4ccncc4)ncnc32)c1", "inhibition": -1.66}
{"compound": "COC(=O)c1ccc2c(c1)C(=Cc1cc(Br)c(O)c(Br)c1)C(=O)N2", "inhibition": 10.2}
{"compound": "Oc1cccc(-c2nc(-c3ccccc3)[nH]c2-c2ccncc2)c1", "inhibition": 1.65}
{"compound": "NS(=O)(=O)c1ccc(N/N=C2\\C(=O)Nc3ccc(Cl)cc32)cc1", "inhibition": 2.46}
{"compound": "COC(=O)Nc1nc2cc(Oc3ccc(NC(=O)Nc4cccc(Br)c4)cc3)ccc2[nH]1", "inhibition": -0.71}
{"compound": "COC(=O)c1cncc(/C=C/c2c(C)cc(O)cc2C)c1", "inhibition": 5.96}
{"compound": "COc1cc(/C=N/Nc2ncnc3c2cnn3C(C)C)ccc1O", "inhibition": 0.71}
{"compound": "CCS(=O)(=O)c1ccc(OC)c(Nc2nccc(N(C)c3ccc4c(C)n[nH]c4c3)n2)c1", "inhibition": -2.02}
{"compound": "[O-][S+]1CCN(Cc2ccc(-c3ccc4ncnc(Nc5ccc(OCc6ccccc6)c(Cl)c5)c4c3)o2)CC1", "inhibition": -1.84}
{"compound": "c1ccc(Cc2nc3ccc(Nc4ncnc5ccccc45)cc3[nH]2)cc1", "inhibition": 6.99}
{"compound": "CCS(=O)(=O)c1ccc(OC)c(Nc2ncc(-c3cccc(OC)c3)o2)c1", "inhibition": 7.9}
{"compound": "CCn1c(-c2nonc2N)nc2ccc(F)cc21", "inhibition": 2.6}
{"compound": "CN(C)c1cc2c(Nc3ccc4c(cnn4Cc4ccccc4)c3)ncnc2cn1", "inhibition": -0.5}
{"compound": "COc1cc2ncnc(Nc3ccc4c(cnn4Cc4ccccc4)c3)c2cc1OC", "inhibition": -5.38}
{"compound": "O=C1Nc2ccc(-c3cccnc3)cc2C1=Cc1cc(Br)c(O)c(Br)c1", "inhibition": 2.42}
{"compound": "COc1cc2ncnc(Nc3ccc(C)c(O)c3)c2cc1OC", "inhibition": 2.85}
{"compound": "Cc1ccc2c(-c3ccnc(Nc4ccc5c(c4)OCCO5)n3)c(-c3ccc(C(F)(F)F)cc3)nn2n1", "inhibition": -4.36}
{"compound": "Cc1ccc2c(-c3ccnc(Nc4cccc(C(F)(F)F)c4)n3)c(-c3ccccc3)nn2n1", "inhibition": 0.33}
{"compound": "C[C@@H](Oc1cc(-n2cnc3ccc(OC[C@@H](O)CO)cc32)sc1C(N)=O)c1ccccc1Cl", "inhibition": -0.81}
{"compound": "CN(C)CCCn1c(-c2nonc2N)nc2cnccc21", "inhibition": 1.03}
{"compound": "CN(c1ccc(NC(=O)Nc2ccc(OC(F)(F)F)cc2)cc1)c1ccnc(Nc2cccc(S(N)(=O)=O)c2)n1", "inhibition": 1.06}
{"compound": "O=C1Nc2ccccc2/C1=C/Nc1ccc2[nH]c(=O)[nH]c2c1", "inhibition": 1.38}
{"compound": "Cc1ccc2c(c1)/C(=N/Nc1ccc(S(N)(=O)=O)cc1)C(=O)N2", "inhibition": -4.8}
{"compound": "CCCN1CCCC(c2ccc(Nc3nc(Nc4cc(F)ccc4C(N)=O)c4cc[nH]c4n3)c(OC)c2)C1", "note": "(stereo not drawn)", "inhibition": 46}
{"compound": "Nc1nccc(-c2c(-c3ccc(F)cc3)nn3cc(C(F)(F)F)ccc23)n1", "inhibition": -6.6}
{"compound": "NS(=O)(=O)c1ccc(-c2cc3ccncc3cc2OCc2ccccc2)cc1", "inhibition": 1.69}
{"compound": "NC(=O)c1sc(-n2cnc3ccccc32)cc1OCc1ccccc1Br", "inhibition": -1.6}
{"compound": "O=S(=O)(CCOCc1ccc(-c2ccc3ncnc(Nc4ccc(OCc5cccc(F)c5)c(Cl)c4)c3c2)o1)c1ccccc1", "inhibition": -2.8}
{"compound": "Nc1ccc(C#Cc2cncnc2Nc2ccc(OCc3cccc(F)c3)c(Cl)c2)cc1", "inhibition": -0.22}
{"compound": "ON=C1CCc2cc(-c3nc(C4CCNCC4)[nH]c3-c3ccncc3)ccc21", "inhibition": -5.24}
{"target": "Homeodomain-interacting protein kinase 1 (Homo sapiens) (UniProt Q86Z02)", "conditions": "at 1 µM", "units": {"inhibition": "%"}}
{"compound": "Cc1ccc(C(=O)NC2CC2)cc1-c1ccc2[nH]ncc2c1", "inhibition": 0.04}
{"compound": "OCc1ccc(-c2nc(-c3ccccn3)c(-c3ccc4c(c3)OCO4)[nH]2)cc1", "inhibition": 4.92}
{"compound": "CC(C)c1ccc2c(c1)NC(=O)/C2=N/Nc1ccc(S(N)(=O)=O)cc1", "inhibition": 4.72}
{"compound": "CN(C)C(=O)O[C@@H]1CN[C@@H](C#Cc2cc3ncnc(Nc4ccc(OCc5cccc(F)c5)c(Cl)c4)c3s2)C1", "inhibition": -3.81}
{"compound": "COc1cccc(-n2nc(C)c3c(N/N=C(\\C)c4ccncc4)ncnc32)c1", "inhibition": 2.66}
{"compound": "COC(=O)c1ccc2c(c1)C(=Cc1cc(Br)c(O)c(Br)c1)C(=O)N2", "inhibition": 60.8}
{"compound": "Oc1cccc(-c2nc(-c3ccccc3)[nH]c2-c2ccncc2)c1", "inhibition": 4.29}
{"compound": "NS(=O)(=O)c1ccc(N/N=C2\\C(=O)Nc3ccc(Cl)cc32)cc1", "inhibition": 10.2}
{"compound": "COC(=O)Nc1nc2cc(Oc3ccc(NC(=O)Nc4cccc(Br)c4)cc3)ccc2[nH]1", "inhibition": 2.41}
{"compound": "COC(=O)c1cncc(/C=C/c2c(C)cc(O)cc2C)c1", "inhibition": 7.63}
{"compound": "COc1cc(/C=N/Nc2ncnc3c2cnn3C(C)C)ccc1O", "inhibition": 16.1}
{"compound": "CCS(=O)(=O)c1ccc(OC)c(Nc2nccc(N(C)c3ccc4c(C)n[nH]c4c3)n2)c1", "inhibition": 1.03}
{"compound": "[O-][S+]1CCN(Cc2ccc(-c3ccc4ncnc(Nc5ccc(OCc6ccccc6)c(Cl)c5)c4c3)o2)CC1", "inhibition": 0.05}
{"compound": "c1ccc(Cc2nc3ccc(Nc4ncnc5ccccc45)cc3[nH]2)cc1", "inhibition": 9.6}
{"compound": "CCS(=O)(=O)c1ccc(OC)c(Nc2ncc(-c3cccc(OC)c3)o2)c1", "inhibition": 48.3}
{"compound": "CCn1c(-c2nonc2N)nc2ccc(F)cc21", "inhibition": 2.13}
{"compound": "CN(C)c1cc2c(Nc3ccc4c(cnn4Cc4ccccc4)c3)ncnc2cn1", "inhibition": 2.06}
{"compound": "COc1cc2ncnc(Nc3ccc4c(cnn4Cc4ccccc4)c3)c2cc1OC", "inhibition": -0.46}
{"compound": "O=C1Nc2ccc(-c3cccnc3)cc2C1=Cc1cc(Br)c(O)c(Br)c1", "inhibition": 22.4}
{"compound": "COc1cc2ncnc(Nc3ccc(C)c(O)c3)c2cc1OC", "inhibition": 2.79}
{"compound": "Cc1ccc2c(-c3ccnc(Nc4ccc5c(c4)OCCO5)n3)c(-c3ccc(C(F)(F)F)cc3)nn2n1", "inhibition": 0.03}
{"compound": "Cc1ccc2c(-c3ccnc(Nc4cccc(C(F)(F)F)c4)n3)c(-c3ccccc3)nn2n1", "inhibition": 3.87}
{"compound": "C[C@@H](Oc1cc(-n2cnc3ccc(OC[C@@H](O)CO)cc32)sc1C(N)=O)c1ccccc1Cl", "inhibition": 4.78}
{"compound": "CN(C)CCCn1c(-c2nonc2N)nc2cnccc21", "inhibition": -0.49}
{"compound": "CN(c1ccc(NC(=O)Nc2ccc(OC(F)(F)F)cc2)cc1)c1ccnc(Nc2cccc(S(N)(=O)=O)c2)n1", "inhibition": 34}
{"compound": "O=C1Nc2ccccc2/C1=C/Nc1ccc2[nH]c(=O)[nH]c2c1", "inhibition": 6.25}
{"compound": "Cc1ccc2c(c1)/C(=N/Nc1ccc(S(N)(=O)=O)cc1)C(=O)N2", "inhibition": 0}
{"compound": "CCCN1CCCC(c2ccc(Nc3nc(Nc4cc(F)ccc4C(N)=O)c4cc[nH]c4n3)c(OC)c2)C1", "note": "(stereo not drawn)", "inhibition": 79.5}
{"compound": "Nc1nccc(-c2c(-c3ccc(F)cc3)nn3cc(C(F)(F)F)ccc23)n1", "inhibition": -1.23}
{"compound": "NS(=O)(=O)c1ccc(-c2cc3ccncc3cc2OCc2ccccc2)cc1", "inhibition": 4.62}
{"compound": "NC(=O)c1sc(-n2cnc3ccccc32)cc1OCc1ccccc1Br", "inhibition": 7.12}
{"compound": "O=S(=O)(CCOCc1ccc(-c2ccc3ncnc(Nc4ccc(OCc5cccc(F)c5)c(Cl)c4)c3c2)o1)c1ccccc1", "inhibition": 2.64}
{"compound": "Nc1ccc(C#Cc2cncnc2Nc2ccc(OCc3cccc(F)c3)c(Cl)c2)cc1", "inhibition": 0.93}
{"compound": "ON=C1CCc2cc(-c3nc(C4CCNCC4)[nH]c3-c3ccncc3)ccc21", "inhibition": 0.65}
